According to PubChem BioAssay (NCATS):
Inconclusive results are not listed. Unmarked numbers belong to inactive results. Activity calls are given as the source filed them. Calls follow the shape of the dose curve; as a rule, active = well fitted cell-killing curve with a large enough effect; inconclusive = small, poorly fitted or top-dose-only effect, or effect the other way; inactive = no such curve, though single readings can be large or run the other way.

How the values were obtained:
[1] = Quantitative High-Throughput drug screen in 47 multiple myeloma cell lines against the NCATS MIPE library collection: OPM1_PLB cell viability assay (AID 1918989); also: nearly all actives have a fitted effect of over 40% in size
Summary of the method: (§1)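 Readout: median RLU from CellTiter-Glo after 5 min at room temperature. Preceding step was 48 h drug treatment of 500 cells/well at 37 °C, 5% CO2, with DMSO-only and media-only control wells.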

[2] = Quantitative High-Throughput drug screen in 47 multiple myeloma cell lines against the NCATS MIPE library collection: SKMM1_PLB cell viability assay (AID 1919863); conditions: SKMM1 myeloma viability, CellTiter-Glo ATP, 48 h; viability: hits give low values; also: nearly all actives have a fitted effect of over 35% in size
Summary of the method: as §1

[3] = Quantitative High-Throughput drug screen in 47 multiple myeloma cell lines against the NCATS MIPE library collection: U266_ATCC cell viability assay (AID 1919864); also: nearly all actives have a fitted effect of over 35% in size
Summary of the method: as §1

[4] = Quantitative High-Throughput drug screen in 47 multiple myeloma cell lines against the NCATS MIPE library collection: XG6_PLB cell viability assay (AID 1919865); also: nearly all actives have a fitted effect of over 40% in size
Summary of the method: as §1

[5] = Quantitative High-Throughput drug screen in 47 multiple myeloma cell lines against the NCATS MIPE library collection: XG1_PLB cell viability assay (AID 1919866); also: nearly all actives have a fitted effect of over 35% in size
Summary of the method: as §1

[6] = Quantitative High-Throughput drug screen in 47 multiple myeloma cell lines against the NCATS MIPE library collection: VP6_DJ cell viability assay (AID 1919867); also: nearly all actives have a fitted effect of over 40% in size
Summary of the method: as §1

[7] = Quantitative High-Throughput drug screen in 47 multiple myeloma cell lines against the NCATS MIPE library collection: UTMC2_PLB cell viability assay (AID 1919868); conditions: CellTiter-Glo ATP luminescence, 48 h; viability (% of DMSO control): at 45.8 µM (top of the series); also: nearly all actives have a fitted effect of over 55% in size
Summary of the method: as §1

[8] = Quantitative High-Throughput drug screen in 47 multiple myeloma cell lines against the NCATS MIPE library collection: PE2_PLB cell viability assay (AID 1919869); also: nearly all actives have a fitted effect of over 35% in size
Summary of the method: as §1

[9] = Quantitative High-Throughput drug screen in 47 multiple myeloma cell lines against the NCATS MIPE library collection: PCM6_Riken cell viability assay (AID 1919870); also: nearly all actives have a fitted effect of over 30% in size
Summary of the method: as §1

[10] = Quantitative High-Throughput drug screen in 47 multiple myeloma cell lines against the NCATS MIPE library collection: OPM2_DSMZ cell viability assay (AID 1919872); also: nearly all actives have a fitted effect of over 30% in size
Summary of the method: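 Myeloma cell lines, 500 cells per well, exposed to MIPE 4.0 library compounds for 48 h at 37C, 5% CO2. Viability from ATP by CellTiter-Glo luminescence; normalised to DMSO (100%) and media-only (0%) wells.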

[11] = Quantitative High-Throughput drug screen in 47 multiple myeloma cell lines against the NCATS MIPE library collection: KMS11_JCRBsus cell viability assay (AID 1919873); also: nearly all actives have a fitted effect of over 50% in size
Summary of the method: as §1

[12] = Quantitative High-Throughput drug screen in 47 multiple myeloma cell lines against the NCATS MIPE library collection: KMS28BM_JCRB cell viability assay (AID 1919874); also: nearly all actives have a fitted effect of over 35% in size
Summary of the method: as §1

[13] = Quantitative High-Throughput drug screen in 47 multiple myeloma cell lines against the NCATS MIPE library collection: RPMI8226_ATCC cell viability assay (AID 1919871); also: nearly all actives have a fitted effect of over 30% in size
Summary of the method: as §1
Potency is read from the fitted curve at half-maximal effect.

SMILES | Potency [1] | Potency [2] | Potency [3] | Potency [4] | Potency [5] | Potency [6] | Potency [7] | Potency [8] | Potency [9] | Potency [10] | Potency [11] | viability [2] | Potency [12] | Potency [13]
CC(=O)Nc1ccc([C@H](C)C(=O)Nc2ncc(C(C)C)s2)cc1 | 5.26 µM (active) | 8.33 µM (active) | 4.69 µM (active) | 0.0935 µM (active) | 0.418 µM (active) | 1.66 µM (active) | 3.72 µM (active) | 2.35 µM (active) | 1.48 µM (active) | 8.33 µM (active) | 2.35 µM (active) |  |  | 
N[C@H](CSC(c1ccccc1)(c1ccccc1)c1ccccc1)C(=O)O | 5.9 µM (active) | 10.5 µM (active) | inactive | 6.62 µM (active) |  | 10.5 µM (active) | 9.35 µM (active) |  |  | 20.9 µM (active) | 4.18 µM (active) |  |  | 
Cc1nnc(C(C)C)n1C1C[C@H]2CC[C@@H](C1)N2CC[C@H](NC(=O)C1CCC(F)(F)CC1)c1ccccc1 (stereo not given in full) | inactive |  | 11.8 µM (active) | 4.69 µM (active) |  | 23.5 µM (active) | inactive |  |  | inactive | inactive | 147% | inactive | 
Cc1c(O)cccc1C(=O)N[C@@H](CSc1ccccc1)[C@H](O)CN1C[C@H]2CCCC[C@@H]2C[C@@H]1C(=O)NC(C)(C)C | 18.7 µM (active) | 20.9 µM (active) | 18.7 µM (active) | 29.6 µM (active) | 23.5 µM (active) | 18.7 µM (active) | 23.5 µM (active) | 26.4 µM (active) | 18.7 µM (active) | 26.4 µM (active) | 18.7 µM (active) |  | 20.9 µM (active) | 18.7 µM (active)
COc1cc2ncnc(Nc3ccc(F)c(Cl)c3)c2cc1OCCCN1CCOCC1 | 4.29 µM (active) | 67.9 µM (active) | 30.3 µM (active) | 0.0762 µM (active) | 3.03 µM (active) | 6.79 µM (active) | 17.1 µM (active) | 13.6 µM (active) | 6.05 µM (active) | 54 µM (active) | 21.5 µM (active) |  |  | 42.9 µM (active)
CC[C@@]1(O)C[C@H](O[C@H]2C[C@H](N(C)C)[C@H](O[C@H]3C[C@H](O)[C@H](O[C@H]4CCC(=O)[C@H](C)O4)[C@H](C)O3)[C@H](C)O2)c2c(cc3c(c2O)C(=O)c2c(O)cccc2C3=O)[C@@H]1C(=O)OC | 0.833 µM (active) | 0.833 µM (active) | 0.418 µM (active) | 0.296 µM (active) |  | 0.59 µM (active) | 0.187 µM (active) | 0.526 µM (active) | 1.05 µM (active) | 4.18 µM (active) | 0.166 µM (active) |  | 0.132 µM (active) | 
Cc1[nH]c(C=C2C(=O)Nc3ccc(S(=O)(=O)Cc4c(Cl)cccc4Cl)cc32)c(C)c1C(=O)N1CCC[C@H]1CN1CCCC1 | 8.33 µM (active) | 20.9 µM (active) | 23.5 µM (active) | 8.33 µM (active) |  | 8.33 µM (active) | 20.9 µM (active) | 20.9 µM (active) | 7.43 µM (active) | 26.4 µM (active) | 11.8 µM (active) |  | 20.9 µM (active) | 
Nc1ncnc2c1ncn2[C@@H]1O[C@H](CO)C[C@@H]1O | inactive | 18.7 µM (active) | 26.4 µM (active) | inactive | inactive |  |  | inactive | inactive | inactive | 37.2 µM (active) |  |  | 
O=C(Nc1ccccc1-c1cn2c(CN3CCNCC3)csc2n1)c1cnc2ccccc2n1 | 8.33 µM (active) | 4.69 µM (active) | 11.8 µM (active) | 9.35 µM (active) | 7.43 µM (active) | 9.35 µM (active) |  | 8.33 µM (active) | 10.5 µM (active) | 23.5 µM (active) | 8.33 µM (active) |  |  | 20.9 µM (active)
CC(C)OC(=O)CCCC=CC[C@@H]1[C@H](C=C[C@@H](O)COc2cccc(C(F)(F)F)c2)[C@H](O)C[C@@H]1O | 18.7 µM (active) | 20.9 µM (active) | 20.9 µM (active) | 16.6 µM (active) | 18.7 µM (active) |  | 16.6 µM (active) | 16.6 µM (active) | 20.9 µM (active) | 23.5 µM (active) | 16.6 µM (active) |  | 18.7 µM (active) | 10.5 µM (active)
Clc1ccc(C(c2ccc(Cl)cc2)n2cc[n+](CC(OCc3ccc(Cl)cc3Cl)c3ccc(Cl)cc3Cl)c2)cc1 (stereo not given) | 11.8 µM (active) | 20.9 µM (active) | 16.6 µM (active) | 6.62 µM (active) | 8.33 µM (active) | 8.33 µM (active) | 4.69 µM (active) | 13.2 µM (active) | 6.62 µM (active) | 18.7 µM (active) | 9.35 µM (active) |  | 11.8 µM (active) | 20.9 µM (active)
CCc1ccc(OCc2ccccc2C(=O)Nc2ccc3nc(C)cc(N)c3c2)cc1 | 1.32 µM (active) | 6.62 µM (active) | 5.9 µM (active) | 1.05 µM (active) | 1.48 µM (active) | 1.32 µM (active) | 3.32 µM (active) | 2.35 µM (active) | 1.18 µM (active) | 9.35 µM (active) | 1.48 µM (active) |  | 1.18 µM (active) | 6.62 µM (active)
NS(=O)(=O)c1cccc2c1C(=O)c1cccc(O)c1C2=O | 0.235 µM (active) | 0.372 µM (active) | 6.62 µM (active) | 0.372 µM (active) |  | 0.662 µM (active) | 0.372 µM (active) | 0.187 µM (active) | 0.469 µM (active) | 2.64 µM (active) | 0.105 µM (active) |  | 0.469 µM (active) | 0.833 µM (active)
